tested on: VDR:RXRa (NR concentration 270 nM, RXRa partner concentration 90 nM); experiment: PBM binding z-score (relative to random genomic background probes); higher = stronger binding; sequences stand for … in GC…GCGATTGACAGCGTAGAATGAAGG
Procedure: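 Protein-binding microarray (Agilent 4x180K custom design, double-stranded 60-nt probes: 5' GC cap, 34-nt variable region, 24-nt constant primer region; full probe sequence given). Purified or IVT nuclear receptor:RXRα heterodimers (3:1 NR:RXRα, mostly 270:90 nM) or homodimers were incubated for 1 h in PBS with 2% milk and no ligand, then detected with Alexa488 antibodies. Fluorescence from o1-orientation probes (~5 replicates averaged) was converted to z-scores against 500 random hg19 background probes. Variable regions are seed direct-repeat (DR0–DR5) sites, all their single-nucleotide variants and half-site ablations.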

| Sequence | PBM binding z-score |
| --- | --- |
| CAAACCAGGTCAAGAGGTCAAAGTCCGCTTCCCG | 6.45 |
| CCAACTGGGCCAAAAAGGTCATTGATGCCGATAA | 4.89 |
| CAAACTAGGTCAAGGTCTAAGTCGGTTTGTGCCA | 1.95 |
| CTATGTAGGTTAAGGGAGTCATTCAGTTTGAAAG | 1.94 |
| TACCCTAGGTCATGGGCCAGTATACCACGCGAAC | 2.67 |
| AGTCAAAGTTGAGGACGAGGTAACGTAAAGCACG | 0.263 |
| TCTTGTAGATCAATAGAAGTTAAGAAAGTGCGCT | 0.744 |
| CGAACTAGGTCAAGGACAGTAAATCTCCGCACGC | 1.33 |
| AGCGAAAGGTCGAGGTGAGTATAGAGAAAGGGAA | 2.71 |
| AGAATGAGGTCATTAAGATCAGGGAATTGCGGTC | 5.8 |
| CGTCAAACTTCAACTAAGGTAACGTAAAGCACGC | 0.382 |
| TCTCGGAGGACACCAAAGGTCAGAGCTCGACATC | 3.38 |
| AGAATGAGGTCACCAAAGATCAGGGAAACGCTTG | 5.55 |
| CCGAATAGGTTACGAGGGGGCATTCAGTGCGAAT | 5.89 |
| TAGCCTAGGTCACATCGGGCCAGTATACGCTATA | 2.43 |
| CGTCTAAGGTCATAGGAGGTCAGTGAAGACAGAT | 6.86 |
| ATCGAAAGGTCGAAGGTGAGCATACCCACCCGAA | 2.63 |
| CGTCCAAGGTTAAGGTCAGTGAAAGAGACTCGAA | 2.5 |
| CGTCAAAGGTCAACTAAGGTAACGTAAAGCACGC | 6.2 |
| TCTAGTTGGTCACGGAGGGCACACACGACGGGTA | 3.62 |
